# Only some compounds are listed: those with a hit (about 7.9% of all), similar ones and a draw of the others.
# KB-V1 cytotox – kills drug-selected multidrug resistant KB-V1 cells; KB-V1 MDR cells viability, CellTiter-Glo, 72 h; Potency, µM (top dose mostly 46.1 µM), usual class: cytotoxic; actives 3.4% (n = 400,000); AID 1347076; further: on the % scale 0 is the no-effect control and ±100 the full control effect; nearly all actives have a fitted effect of over 60% in size
#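 KB-V1, DMEM (no phenol red) + 10% FBS; cpd pin-transferred, titration series; 72 h, 37 degrees C; CellTiter-Glo, luminescence. Data normalized, curve-fit.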
# HT1080 IDH1KD tx – kills HT-1080 cells with IDH1 knockdown; HT-1080 IDH1 knockdown viability, ATP luminescence, 48 h; Potency, µM (top dose mostly 46.1 µM), inactives show at the highest dose activity, negative = toxicity, usual class: cytotoxic; actives 2% (n = 360,000);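 further: 0% = DMSO wells and -100% = cell-free medium wells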
#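 After a 2 h attachment period, IDH1KD HT-1080 cells took pin-transferred compound for 48 h at 37 °C; ATP-based luminescence after 10 min room-temperature reagent incubation reported viability.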
# SW480 rerep – DNA re-replication induction in SW480 cells; Potency, µM (titrated, usually from 46.1 µM), without a hit: top-dose re-replication activation, hits mostly activators; actives 1.8% (n = 340,000); SW480 DNA re-replication, Hoechst DNA content imaging, 48 h; further: % of control where 0% means no effect; nearly all actives have a fitted effect of over 55% in size
#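 Compounds, transferred as 23 nL by pin tool, were incubated with cells for 48 hr; DNA content per nucleus was then quantified by Hoechst staining and fluorescence plate imaging.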
# MCF10A rerep – induces DNA re-replication in MCF 10a normal breast cells. MCF 10A DNA re-replication, Hoechst nuclear intensity, 48 h. Potency, µM (doses to about 46.1 µM), without a hit: at the top dose activity, positive = re-replication, usual class: activators. actives 2.9% (n = 350,000). AID 624296; further: % of control where 0% means no effect; nearly all actives have a fitted effect of over 50% in size
# HT1080NT lethal – kills 2HG-producing HT-1080-NT fibrosarcoma cells; HT-1080-NT fibrosarcoma viability, CellTiter-Glo ATP luminescence, 48 h; Potency, µM (titrated, usually from 46.1 µM), for the others: at the top dose activity, negative = less viability, most hits filed as cytotoxic; actives 1.6% (n = 360,000); AID 686970;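 further: NT is the 2HG producing partner of a matched IDH1 knockdown line; 0% = DMSO-treated cells and -100% = media-only wells without cells; nearly all actives have a fitted effect of over 55% in size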
#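 HT-1080-NT; 750 cells/well; 5% FBS RPMI; 48 h compound, 37 degrees C; CellTiter-Glo luminescence; curve fitting and curve-class assignment.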
# KB-3-1 tox – KB-3-1 parental cell cytotoxicity. KB-3-1 viability, CellTiter-Glo ATP luminescence, 72 h. Potency, µM (top dose mostly 46.1 µM), most hits filed as cytotoxic. actives 1.4% (n = 400,000); further: on the % scale 0 is the no-effect control and ±100 the full control effect; nearly all actives have a fitted effect of over 60% in size
#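 Cells are dispensed, compounds pinned in, plates held at 37 °C for 72 h, then CellTiter-Glo is added and luminescence read after 10 minutes. Cell line: parental KB-3-1 in phenol-red-free DMEM, 10% FBS.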
# Starred values were filed as active, the others as inactive; i = inactive; ? = inconclusive; · = no result shown; ! = a repeat was not active; [ ] = dose if it differs, or a comment. The call rests on the fitted dose curve; in most records, active means well fitted curve in the direction sought with a large enough effect; inconclusive means small, poorly fitted or top-dose-only effect, or another doubt; inactive means no such curve, though single readings can be large; an effect the other way counts as inactive or inconclusive. Potency means the concentration at half of the fitted maximal effect.
SMILES,KB-V1 cytotox,HT1080 IDH1KD tx,SW480 rerep,MCF10A rerep,HT1080NT lethal,KB-3-1 tox
Cc1cn([C@H]2C[C@H](O)[C@@H](CCC(=O)NCc3ccc(N(C)C)cc3)O2)c(=O)[nH]c1=O,i,1.6%,·,·,5.0%,i
Cc1cc(=O)oc2cc(OCC3CC(c4ccc(Br)cc4)=NO3)ccc12 (stereo not given),20.6µM*,5.3%,?,9.2µM*,21.9%,?
COc1ccc(NC(=O)NCC2CCN(Cc3ccccc3F)CC2)c(OC)c1,i,·,·,·,·,i
CC1CCN(C(c2cccs2)c2nnnn2Cc2ccccc2)CC1 (stereo not given),14.6µM*,-24.4%,0.3%,2.9%,-18.2%,?
CN(C)CCCNC1=CC(=O)CC(c2ccccc2)C1 (stereo not given),i,16.5%,-8.7%,-5.6%,2.9%,i
C[C@@H]1CN([C@H](C)CO)C(=O)c2cc(NC(=O)Nc3ccc(F)cc3)ccc2O[C@@H](C)CCCCO[C@H]1CN(C)Cc1ccc(C(=O)O)cc1,?,4.5%,·,·,-1.5%,i
CCN(C[C@H]1N[C@@](Cc2ccccc2)(C(=O)OC)[C@H]2C(=O)N(C)C(=O)[C@@H]12)C(=O)c1ccc(C(C)(C)C)cc1,i,-7.4%,-0.9%[9.22 µM],-13.7%,9.1%,i
COc1ccc(/C=N/NC(=S)Nc2ccccc2)cc1COc1ccccc1F,·,·,9.2%,14.6%,·,·
O=C(CN1CCN(Cc2ccc(F)cc2Cl)S1(=O)=O)Nc1ccc(F)cc1,i,·,·,·,·,i
Cc1cc(N2CCOCC2)nc2ccc(NC(=S)N3CCCCC3C)cc12 (stereo not given),i,?,18.4µM*,14.6µM*,?,i
C#Cc1ccc([C@@H]2C=C(C(=O)NC3CC3)O[C@H](OCC)[C@H]2CCCO)cc1,i,0.4%,-0.4%,?,2.6%,i
O=C(CCl)NCc1c(Cl)cccc1-n1cccc1,i,10µM*,25.1%,18.4µM*,?,i
CCc1cc(CNC(=O)c2cccc(OC3CCN(S(C)(=O)=O)CC3)c2)on1,?,-13.5%,0.4%,13.1%,16.4µM*,?
CNc1nc(Nc2ccc(Br)cc2)nc(N)c1[N+](=O)[O-],?,?,-65.8%,?,?,0.731µM*
COc1cc(S(=O)(=O)Nc2c(C)cc(C)cc2C)ccc1Cl,18.4µM*,-7.8%,3.0%,8.8%,-12.8%,i
COC(=O)C1=NN(C(C)=O)C2(CC(=O)N(c3cccc(C)c3)C2=O)C1 (stereo not given),i,20.7%,-5.9%,10.3%,18.9%,i
CC1(C)OC2OC(C(=O)N/N=C/c3cc(Br)ccc3O)C3OC(C)(C)OC3C2O1 (stereo not given),9.2µM*,?,16.4µM*,?,-19.0%,i
COc1ccc(Cn2c(=S)[nH]c3cc(C(=O)N4CCN(c5ccccc5)CC4)ccc3c2=O)cc1,i,10.0%,-9.6%,-1.9%,12.8%,i
Oc1[nH]c2ccc(Br)cc2c1N=NC(=S)Nc1ccc(F)cc1,?,?,?,1.0%,?,?
CCOc1ccc(C(C#N)N2CCOCC2)cc1OC (stereo not given),i,3.0%,-4.6%,3.7%,3.7%,i
Cc1onc(-c2ccccc2)c1C(=O)NC(=S)NNC(=O)c1ccc(O)cc1O,3.26µM*,-27.6%,-1.8%,?,?,4.61µM*
Cc1cccc(C)c1N1CCN(S(=O)(=O)N(C)C)CC1,i,-0.3%,-0.6%,-12.0%,-0.4%,i
Cc1ccc(C(C)NC(=O)/C(C#N)=C\c2c(C)[nH]c3ccccc23)cc1 (stereo not given),11.6µM*,?,?,?,?,i
O=C(Nc1ccc(C(F)(F)F)cc1)c1ccccc1,i,7.5%,4.6%,6.2%,49.1%,i
N#CCCn1cc(/C=N/O)c(-c2ccc(-c3ccccc3)cc2)n1,i,?,?,13µM*,?,?

# Screens from PubChem BioAssay.
